Hit rate of the full screen: of about 5,500 compounds, about 2,000 (36%) were called active. Not shown: some 18% with an inconclusive outcome. Cut-off read from the data, not from the text of the source: active = normalized growth mostly below about 0.91 (no sharp cut-off); inconclusive = no clear call, values can overlap the other calls; inactive = mostly above about 0.92. Some of the results follow.
Test: chemical genetic growth profiling, strain panel (AID 1159580);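 note: tested at 20 µM; growth read once vehicle control cultures reached saturation at 30 °C; 1 = growth at the plate median or of vehicle wells; lower values mean less growth of the strain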
Conditions: S. cerevisiae deletion strains, growth OD
[1] = locus YAR019C, strain CDC15, active compounds read low
[2] = locus YBL105C, strain PKC1, active compounds read low
[3] = locus YBR135W, strain CKS1, active compounds read low
[4] = locus YBR136W, strain MEC1, active compounds read low
[5] = locus YBR160W, strain CDC28, active compounds read low
[6] = locus YDL017W, strain CDC7, active compounds read low
[7] = locus YDL028C, strain MPS1, active compounds read low
[8] = locus YDL101C, strain DUN1, active compounds read low
[9] = locus YDL108W, strain KIN28, active compounds read low
[10] = locus YDL132W, strain cdc53, active compounds read low
[11] = locus YDL214C, strain PRR2, active compounds read low
[12] = locus YDR052C, strain DBF4, active compounds read low
[13] = locus YDR054C, strain cdc34, active compounds read low
[14] = locus YDR226W, strain ADK1, active compounds read low
[15] = locus YDR477W, strain SNF1, active compounds read low
[16] = locus YER123W, strain YCK3, active compounds read low
[17] = locus YER133W, strain GLC7, active compounds read low
[18] = locus YFL009W, strain cdc4, active compounds read low
[19] = locus YFL029C, strain CAK1, active compounds read low
[20] = locus YFR003C, strain YPI1, active compounds read low
[21] = locus YFR019W, strain FAB1, active compounds read low
[22] = locus YFR028C, strain CDC14, active compounds read low
[23] = locus YGR040W, strain KSS1, active compounds read low
[24] = locus YGR052W, strain FMP48, active compounds read low
[25] = locus YGR092W, strain DBF2, active compounds read low
[26] = locus YHR030C, strain SLT2, active compounds read low
[27] = locus YHR079C, strain IRE1, active compounds read low
[28] = locus YHR082C, strain KSP1, active compounds read low
[29] = locus YHR205W, strain SCH9, active compounds read low
[30] = locus YIL147C, strain SLN1, active compounds read low
[31] = locus YJL095W, strain BCK1, active compounds read low
[32] = locus YJL128C, strain PBS2, active compounds read low
[33] = locus YJL157C, strain FAR1, active compounds read low
[34] = locus YJR016C, strain ILV3, active compounds read low
[35] = locus YJR066W, strain TOR1 (second series), active compounds read low
[36] = locus YJR066W, strain TOR1, active compounds read low
[37] = locus YKL048C, strain ELM1, active compounds read low
[38] = locus YKL067W, strain YNK1, active compounds read low
[39] = locus YKL101W, strain HSL1, active compounds read low
[40] = locus YKL193C, strain SDS22, active compounds read low
[41] = locus YKL203C, strain TOR2, active compounds read low
[42] = locus YLR113W, strain HOG1, active compounds read low
[43] = locus YLR133W, strain CKI1, active compounds read low
[44] = locus YLR403W, strain SFP1, active compounds read low
[45] = locus YML070W, strain DAK1, active compounds read low
[46] = locus YMR001C, strain CDC5, active compounds read low
[47] = locus YMR205C, strain PFK2 (second series), active compounds read low
[48] = locus YMR277W, strain FCP1, active compounds read low
[49] = locus YNL006W, strain LST8, active compounds read low
[50] = locus YNL020C, strain ARK1, active compounds read low
[51] = locus YNL161W, strain CBK1, active compounds read low
[52] = locus YNL183C, strain NPR1, active compounds read low
[53] = locus YNL207W, strain RIO2, active compounds read low
[54] = locus YNL222W, strain SSU72, active compounds read low
[55] = locus YNL307C, strain MCK1 (second series), active compounds read low
[56] = locus YOL078W, strain AVO1, active compounds read low
[57] = locus YOL136C, strain PFK27, active compounds read low
[58] = locus YOR061W, strain CKA2, active compounds read low
[59] = locus YOR119C, strain RIO1, active compounds read low
[60] = locus YOR231W, strain MKK1, active compounds read low
[61] = locus YOR329C, strain SCD5, active compounds read low
[62] = locus YPL031C, strain PHO85, active compounds read low
[63] = locus YPL153C, strain RAD53, active compounds read low
[64] = locus YPL204W, strain HRR25, active compounds read low
[65] = locus YPL209C, strain IPL1, active compounds read low
[66] = locus YPL256C, strain CLN2, active compounds read low
[67] = locus YPR025C, strain CCL1, active compounds read low
[68] = locus YPR106W, strain ISR1, active compounds read low
[69] = locus YPR111W, strain DBF20, active compounds read low
[70] = strain NNK1, active compounds read low
[71] = strain TSCII, active compounds read low

Measured: normalized growth

Cc1cc(Cl)ccc1NNC(=O)c1sccc1Br
inactive: [1] 0.928 | [2] 0.925 | [3] 0.927 | [4] 0.921 | [5] 0.918 | [6] 0.928 | [7] 0.929 | [8] 0.917 | [9] 0.932 | [10] 0.918 | [11] 0.872 | [12] 0.931 | [13] 0.908 | [14] 0.922 | [15] 0.871 | [16] 0.81 | [17] 0.851 | [18] 0.925 | [19] 0.921 | [20] 0.924 | [21] 0.895 | [22] 0.924 | [23] 0.844 | [24] 0.908 | [25] 0.784 | [27] 0.862 | [28] 0.879 | [29] 0.844 | [30] 0.928 | [31] 0.714 | [32] 0.895 | [33] 0.85 | [34] 0.935 | [35] 0.862 | [36] 0.886 | [37] 0.896 | [38] 0.873 | [39] 0.872 | [40] 0.92 | [41] 0.921 | [43] 0.849 | [44] 0.838 | [45] 0.842 | [46] 0.918 | [47] 0.87 | [48] 0.921 | [49] 0.925 | [50] 0.862 | [51] 0.923 | [52] 0.851 | [53] 0.906 | [54] 0.925 | [55] 0.785 | [56] 0.916 | [57] 0.825 | [58] 0.868 | [59] 0.92 | [60] 0.824 | [61] 0.913 | [62] 0.867 | [63] 0.855 | [64] 0.838 | [65] 0.911 | [67] 0.925 | [68] 0.912 | [69] 0.919 | [70] 0.915 | [71] 0.92
active: [26] 0.489 | [42] 0.715 | [66] 0.793

O=C(NNc1ccc(F)cc1F)c1sccc1Cl
active: [42] 0.858
inactive: [1] 0.974 | [2] 0.96 | [3] 0.978 | [4] 0.971 | [5] 0.971 | [6] 0.968 | [7] 0.975 | [8] 0.961 | [9] 0.977 | [10] 0.969 | [11] 0.924 | [12] 0.971 | [13] 0.957 | [14] 0.968 | [15] 0.927 | [16] 0.841 | [17] 0.952 | [18] 0.975 | [19] 0.962 | [20] 0.978 | [21] 0.916 | [22] 0.977 | [23] 0.912 | [24] 1 | [25] 0.879 | [26] 0.903 | [27] 0.96 | [28] 0.987 | [29] 0.925 | [30] 0.968 | [31] 0.939 | [32] 0.967 | [33] 0.926 | [34] 0.976 | [35] 0.86 | [36] 1.01 | [37] 0.927 | [38] 0.952 | [39] 0.913 | [40] 0.976 | [41] 0.985 | [43] 0.926 | [44] 0.917 | [45] 0.904 | [46] 0.974 | [47] 0.963 | [48] 0.984 | [49] 0.989 | [50] 0.939 | [51] 0.974 | [52] 0.956 | [53] 0.975 | [54] 0.975 | [55] 0.858 | [56] 0.968 | [57] 0.908 | [58] 0.83 | [59] 0.994 | [60] 0.914 | [61] 0.97 | [62] 0.944 | [63] 0.92 | [64] 0.914 | [65] 0.967 | [66] 0.894 | [67] 0.978 | [68] 0.957 | [69] 0.953 | [70] 0.967 | [71] 0.97

Cc1ccc(NNC(=O)c2cccs2)cc1Cl
inactive: [1] 0.969 | [2] 0.969 | [3] 0.971 | [4] 0.974 | [5] 0.957 | [6] 0.979 | [7] 0.972 | [8] 0.968 | [9] 0.967 | [10] 0.975 | [11] 0.964 | [12] 0.976 | [13] 0.966 | [14] 0.96 | [15] 0.974 | [16] 0.897 | [17] 0.966 | [18] 0.976 | [19] 0.966 | [20] 0.976 | [21] 0.958 | [22] 0.964 | [23] 0.963 | [24] 1.01 | [25] 0.824 | [26] 0.943 | [27] 0.97 | [28] 1.03 | [29] 0.964 | [30] 0.98 | [31] 0.984 | [32] 0.963 | [33] 0.952 | [34] 0.975 | [35] 0.925 | [36] 1.03 | [37] 0.945 | [38] 0.953 | [39] 0.963 | [40] 0.968 | [41] 1.03 | [42] 0.876 | [43] 0.968 | [44] 0.929 | [45] 0.918 | [46] 0.979 | [47] 0.961 | [48] 0.974 | [49] 0.975 | [50] 0.963 | [51] 0.966 | [52] 0.979 | [53] 0.976 | [54] 0.961 | [55] 0.922 | [56] 0.972 | [57] 0.943 | [58] 0.894 | [59] 1.02 | [60] 0.914 | [61] 0.978 | [62] 0.964 | [63] 0.949 | [64] 0.959 | [65] 0.967 | [66] 0.948 | [67] 0.969 | [68] 0.973 | [69] 0.962 | [70] 0.991 | [71] 0.972

From PubChem BioAssay AID1159580 (chemical genetic matrix, 2015)
